# From PubChem BioAssay (NCATS)
# Records with an inconclusive call do not appear. The source made the active and inactive calls. Calls come from the whole dose curve; as a rule, active = well fitted cell-killing curve with a large enough effect; inconclusive = small, poorly fitted or top-dose-only effect; inactive = no such curve, though single readings can be large or run the other way.
# Experiment: Quantitative High-Throughput drug screen in 47 multiple myeloma cell lines against the NCATS MIPE library collection: NCIH929_DSMZ cell viability assay (AID 1918978); note: nearly all actives have a fitted effect of over 35% in size
# Settings: NCI-H929 myeloma viability, CellTiter-Glo ATP, 48 h; series mostly up to 45.8 µM; viability, % of control: at the top concentration
# From the text: PI: Beverly A. Mock Ph.D.
# Laboratory of Cancer Biology and Genetics,
# Center for Cancer Research, National Cancer Institute,
# National Institute of Health, Bethesda, Maryland
# Drug resistance and disease progression are common in multiple myeloma (MM) patients, underscoring the need for new therapeutic combinations. […] We hypothesized that effective combinations would reduce MYC expression and enhance p16 activity. […] These preclinical data identify potentially useful drug combinations for evaluation in drug-resistant MM and reveal potential mechanisms of combined drug sensitivity.
# Described herein is the primary MIPE qHTS used to cherrypick compounds. Validated compounds were then further tested for potential synergistic activiy.
# [1] Peat TJ, Gaikwad SM, Dubois W, Gyabaah-Kessie N, Zhang S, Gorjifard S, Phyo Z, Andres M, Hughitt VK, Simpson RM, Miller MA, Girvin AT, Taylor A, Williams D, D'Antonio N, Zhang Y, Rajagopalan A, Flietner E, Wilson K, Zhang X, Shinn P, Klumpp-Thomas C, McKnight C, Itkin Z, Chen L, Kazandijian D, Zhang J, Michalowski AM, Simmons JK, Keats J, Thomas CJ, Mock BA. Drug combinations identified by high-throughput screening promote cell cycle transition and upregulate Smad pathways in myeloma. Cancer Lett. 2023 Aug 1;568:216284. doi: 10.1016/j.canlet.2023.216284. Epub 2023 Jun 24. PMID: 37356470; PMCID: PMC10408729.
# SEQUENCE No. (e.g., 1, 2, 3, etc.); […] (e.g., Cells, Incubation, Reagent, etc.); VALUE and DESCRIPTION.
# 1; Cells; 5 uL; white, solid bottom 1536-well Greiner assay plate.
# 2; Compounds; 23 nL; Kalypsis pin tool (Wako USA) equipped with a 1536-well pin head to transfer to the assay plates.
# 3; Incubation; 48 hours; 37C incubation.
# 4; Reagent;5uL; CellTiter Glo (Promega).
# 5; Detector; 425V; Luminescence; Viewlux PerkinElmer.
# NOTES (numbers refer to Sequence numbers above)
# 1. The cell-based screening methods employed in this study were like those previously published. Briefly, the corresponding myeloma cell lines were screened in 1,536-well plates with 500 cells, 5-uL per well for inhibition of cell viability (assessed by measuring ATP levels with CellTiterGlo).
# 2. NCATS MIPE 4.0 library of approved and investigational drugs were added using the Kalypsis pin tool. Wells treated with DMSO only for 100% viability and media only for 0% viability were used as controls.
# 3. The assay plates were covered and incubated for 48 hours in a 37C, 5% CO2 incubator with controlled humidity.
# 4. After 48 hours, CellTilter-GloTM luminescent substrate mix (Promega) reagent was added to the assay plate and plates we incubated for 5 min at room temperature.
# 5. Signal was measured as median relative luminescence units on a ViewLux (PerkinElmer) multiplate reader.
# [1] Heske CM, Davis MI, Baumgart JT, Wilson K, Gormally MV, Chen L, Zhang X, Ceribelli M, Duveau DY, Guha R, Ferrer M, Arnaldez FI, Ji J, Tran HL, Zhang Y, Mendoza A, Helman LJ, Thomas CJ. Matrix Screen Identifies Synergistic Combination of PARP Inhibitors and Nicotinamide Phosphoribosyltransferase (NAMPT) Inhibitors in Ewing Sarcoma. Clin Cancer Res. 2017 Dec 1;23(23):7301-7311. doi: 10.1158/1078-0432.CCR-17-1121. Epub 2017 Sep 12. PMID: 28899971; PMCID: PMC6636827.
# Potency is the fitted concentration of half-maximal effect.
Compound,Potency,"viability, % of control"
CCN(CC)CCOc1ccc(Nc2ncc3cc(-c4c(Cl)cccc4Cl)c(=O)n(C)c3n2)cc1,1.87 µM (active),–
O=C(NCCO[N+](=O)[O-])c1cccnc1,–,119% (inactive)
NCCCCNCCCN,18.7 µM (active),–
CC(=O)NC[C@H]1CN(c2ccc(N3CCOCC3)c(F)c2)C(=O)O1,–,122% (inactive)
CCC[C@@H]1C[C@@H](C(=O)N[C@@H]([C@H]2O[C@H](SC)[C@H](O)[C@@H](O)[C@H]2O)[C@@H](C)O)N(C)C1,–,99.2% (inactive)
CNC[C@H](O)c1ccc(O)c(O)c1,–,81.3% [at 92.2 µM] (inactive)
CN(C)c1ccc(O)c2c1C[C@H]1C[C@H]3[C@H](N(C)C)C(=O)C(C(N)=O)=C(O)[C@@]3(O)C(=O)C1=C2O,16.6 µM (active),–
CCOC(=O)C(C)Oc1cccc2c(=O)n(CC(=O)Nc3ccc4c(c3)OCCO4)ccc12 (stereo not given),–,110% (inactive)
CN(c1nccc(=O)[nH]1)C1CCN(c2nc3ccccc3n2Cc2ccc(F)cc2)CC1,13.2 µM (active),–
CS(=O)(=O)OCCCCOS(C)(=O)=O,–,122% (inactive)
c1ccc2[nH]c(-c3cscn3)nc2c1,–,125% (inactive)
CNC[C@@H](O)[C@@H](O)[C@H](O)[C@H](O)CO,–,105% (inactive)
CCCCc1ccc2nc(NC(=O)OC)[nH]c2c1,0.935 µM (active),–
CC1(C)NC(=O)N(c2ccc([N+](=O)[O-])c(C(F)(F)F)c2)C1=O,–,88.5% (inactive)
CC1Cc2ccccc2N1NC(=O)c1ccc(Cl)c(S(N)(=O)=O)c1 (stereo not given),–,92.2% (inactive)
O=C(O)c1cc(=O)c2c(OCC(O)COc3cccc4oc(C(=O)O)cc(=O)c34)cccc2o1,–,92.9% (inactive)
CCCOc1ccc2nc(NC(=O)OC)[nH]c2c1,1.48 µM (active),–
N=C(N=C(N)N)N1CCOCC1,–,122% (inactive)
COc1ccc2cc([C@H](C)C(=O)O)ccc2c1,–,115% (inactive)
CC(C)Oc1ccc2c(=O)c(-c3ccccc3)coc2c1,–,109% (inactive)

Compound,Potency,"viability, % of control"
COc1cc(OC)c(C(=O)CCCN2CCCC2)c(OC)c1,–,120% (inactive)
COc1cc(Nc2c(C#N)cnc3cc(OCCCN4CCN(C)CC4)c(OC)cc23)c(Cl)cc1Cl,3.72 µM (active),–
Oc1ccc(OCc2ccccc2)cc1,–,102% (inactive)
Cc1cc(=O)oc2cc(O)ccc12,–,112% (inactive)
Cc1cc(=O)c2c(O)c3c(O)cc(=O)c4c3c3c(cc(O)c1c23)C(C)(C)C=4O,0.296 µM (active),–
O=C(c1ccccc1)c1ccc2n1CCC2C(=O)O (stereo not given),5.26 µM (active),–
COc1cc2c(N3CCN(C(=O)Nc4ccc(OC(C)C)cc4)CC3)ncnc2cc1OCCCN1CCCCC1,11.8 µM (active),–
NS(=O)(=O)c1cc(C(=O)O)c(NCc2ccco2)cc1Cl,–,89.9% (inactive)
CCOC(=O)C1=C(O)C(=O)N(Cc2ccccc2)C1,–,105% (inactive)
COC(=O)N[C@H](C(=O)N[C@@H](Cc1ccccc1)[C@@H](O)CN(Cc1ccc(-c2ccccn2)cc1)NC(=O)[C@@H](NC(=O)OC)C(C)(C)C)C(C)(C)C,–,100% (inactive)
COC(=O)C1=C(C)NC(C)=C(C(=O)OCCCN2CCC(c3ccccc3)(c3ccccc3)CC2)C1c1cccc([N+](=O)[O-])c1 (stereo not given),–,110% (inactive)
CCCCCCCCOc1ccccc1C(=O)Nc1ccc(C(=O)OCC[N+](C)(CC)CC)cc1,20.9 µM (active),–
CN(C)[C@@H](CCOc1cccc2ccccc12)c1ccccc1,20.9 µM (active),–
O=Nc1c(-c2c(O)[nH]c3cc(Br)ccc23)[nH]c2ccccc12,2.64 µM (active),–
NC(=O)Cc1cccc(C(=O)c2ccccc2)c1N,–,105% (inactive)
COc1cc(C(C)=O)ccc1OCCCN1CCC(c2noc3cc(F)ccc23)CC1,18.7 µM (active),–
Nc1ccc(S(N)(=O)=O)cc1,–,106% (inactive)
CC[C@]1(O)C[C@H]2CN(CCc3c([nH]c4ccccc34)[C@@](C(=O)OC)(c3cc4c(cc3OC)N(C=O)[C@H]3[C@@](O)(C(=O)OC)[C@H](OC(C)=O)[C@]5(CC)C=CCN6CC[C@]43[C@@H]65)C2)C1,0.0235 µM (active),–
CN(C)CCc1c[nH]c2ccc(Cn3cncn3)cc12,–,119% (inactive)
Nc1nc(Cl)nc2c1ncn2[C@H]1C[C@H](O)[C@@H](CO)O1,0.59 µM (active),–
